# Shown are actives, neighbours in structure and some others; about 3.9% of the full set was active somewhere.
# TROY NFkB inh – inhibitors of TROY-driven NF-kB signaling, primary screen, Q293 LMP1-TROYcd cells, NF-kB luciferase, uHTS; Q293 LMP1-TROYcd NF-kB luciferase reporter, 4 h; inhibition, % at 10 µM; actives 0.98% (n = 360,000); AID 1347056, 2019;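 active = compounds whose plate-normalised and pattern-corrected inhibition of the luciferase reporter signal at the single screening dose is 50% or more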
# TRAIL sens C8 – viability loss with TRAIL in NB7+C8 cells, primary screen, TRAIL sensitizer project, cell-based, ATPlite luminescence; inhibition (viability loss, TRAIL sensitization), % at 10 µM; actives 1% (n = 360,000); AID 624354, 2012;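 active = compounds causing at least 50% loss of cell viability in the single-dose screen, relative to plate controls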
# TWEAK-Fn14 inh – inhibitors of TWEAK-Fn14 signaling, primary screen, luciferase reporter cells, uHTS; TWEAK-stimulated Fn14 reporter cells, luciferase luminescence, 8 h; inhibition, % at 10 µM; actives 2% (n = 360,000); in the data active = inhibition above about 50%
# HIF-2a block – HIF-2a reporter inhibitors, primary screen, luminescence, 786-0 RCC cells; 786-0 RCC cells HIF-2a reporter, luciferase luminescence, overnight; inhibition, % at 18.8 µM; actives 0.72% (n = 360,000);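 active = inhibition of the luminescence signal of 40% or more relative to plate controls, in a single-dose primary screen at 18.75 µM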
# HSP90 inh – HSP90 inhibitors, primary screen, cell lysate, luminescence. actives 0.91% (n = 290,000). Heat shock protein HSP 90 (rabbit reticulocyte lysate; luciferase refolding). inhibition, % at 5.6 µM. Rabbit reticulocyte lysate, luciferase refolding luminescence, 3 h;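 active = inhibition above the screen-wide mean plus 3 SD, computed separately per campaign, cut at about 16% in these data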;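 also: 0% = DMSO wells and 100% = 60 µM geldanamycin wells; inhibitors lower the luminescence because luciferase stays unfolded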
# aSyn UTR inh – MLPCN primary screen, SNCA 5' untranslated region; alpha-synuclein 5'UTR reporter, inhibitor activity; inhibition, % (tested at 7.5 µM); actives 0.82% (n = 300,000); AID 1813, 2009; in the data active = inhibition above about 60%;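 also: H4 neuroglioblastoma cells stably carrying SNCA 5'UTR luciferase fusion; 0% = DMSO wells and 100% = positive control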
# An asterisk follows results filed as active; . = no result shown.
SMILES,TROY NFkB inh,TRAIL sens C8,TWEAK-Fn14 inh,HIF-2a block,HSP90 inh,aSyn UTR inh
CCN(CC)c1ccc(/C=C2\C(=O)N(c3nnc(C)c(=O)[nH]3)N=C2C)cc1,-20,-6,75*,13,0,-17
Cc1cccc(-c2nnc(-c3cccc4ccccc34)o2)c1,-65,30,-18,-186,.,.
COc1ccc(C(NC(=O)C2CCN(Cc3ccc(Oc4ccccc4)cc3)CC2)c2ccccc2C)cn1 (stereo not drawn),23,11,15,-6,.,.
COc1cccc(C2CC(=O)Nc3cc4c(cc32)CCC4)c1 (stereo not drawn),9,-42,18,24,-2,84*
COC(=O)N=Nc1c(O)[nH]c2ccc(Br)cc12,2,-30,-24,-19,-2,-26
CCOc1ccc(Oc2cc(NC(=O)c3ccco3)cc([N+](=O)[O-])c2)cc1,-32,5,-1,-4,0,.
CCOc1ncccc1C(=O)OCC(=O)Nc1c(C)cc(C)cc1C,1,4,-1,7,-6,-3
O=C1NC[C@H](Cc2ccc(O)cc2)N(C[C@@H]2CCCN2C[C@H](Cc2ccccc2)N2C[C@H](Cc3ccc(O)cc3)N(CC3CCCCCC3)C(=O)C2=O)C1=O,-18,-6,-19,0,.,.
Cc1ccc(C(=O)Nc2ccc(-c3csc(C)n3)cc2)cc1,-24,11,21,-283,1,-138
O=C(OCc1cnc(Cl)s1)c1ccccc1Cl,-33,0,-26,1,-8,-19
O=C(/C=C/c1ccccc1)c1ccc(NC2=NCCCS2)cc1,11,24,39,-177,2,.
N/C(=N\OC(=O)c1cccc(Br)c1)c1ccc(Br)cc1,-24,59*,-18,-99,-2,-96
O=C(Nc1ccc(-c2nc3ccccc3o2)c(O)c1)c1cc(-n2cnnc2)ccc1Cl,38,29,66*,-34,-1,-13
CC(=O)Nc1cc(-c2ccsc2)cn2c(-c3ccc(F)cc3)cnc12,-10,-7,-11,-16,.,.
COc1cccc(C(=O)/C=C2\Sc3ccccc3N2C)c1,-22,51*,-6,-187,0,-131
Nc1[nH]c(C(=O)c2ccccc2)c(-c2ccc(Cl)cc2)c1C(=O)NCc1ccccc1,16,-8,3,8,.,.
O=C(CSc1nc2ccccc2c(=O)n1Cc1ccco1)c1ccc(F)cc1,64*,0,58*,-74,0,-4
Cc1ccc(NC(=O)c2ccc(N3CCCC3=O)cc2)cc1S(=O)(=O)N1CCCCC1,19,-1,-7,3,.,.
CCC(C)(C)NC(=O)C(c1ccc(OC)cc1)N(C(=O)CCC(=O)Nc1cc(C)on1)c1ccccc1OC (stereo not drawn),11,-10,57*,13,1,11
Cc1cccc(S(=O)(=O)NC(=O)C2(C)CCN2C(=O)Cc2ccc(Cl)cc2Cl)c1 (stereo not drawn),-16,-2,3,21,.,.
Cc1ccsc1C(=O)OCC(=O)NC1CCCCC1,-45,-3,-6,-186,.,.
CC1Cc2ccccc2N1c1ncnc2nc[nH]c12 (stereo not drawn),30,9,60*,-87,2,-32
O=C(c1ccco1)N1CCN(c2ncnc3c(-c4ccc(Cl)cc4)nsc23)CC1,63*,-1,61*,-24,13,-8
CCOc1cc(C(=O)OCC(=O)c2cc(C)n(CC3CCCO3)c2C)ccc1OCC(=O)N1CCOCC1 (stereo not drawn),-7,2,9,-59,2,-43
O=C(CCCc1ccccc1)NCCc1ccccc1,-52,-14,-21,-143,-2,-39
SMILES,TROY NFkB inh,TRAIL sens C8,TWEAK-Fn14 inh,HIF-2a block,HSP90 inh,aSyn UTR inh
O=C(CCn1c2c(c3ccccc31)CCCC2)NNC(=O)c1ccccc1Cl,38,-1,65*,-5,1,-11
Fc1ccc(Nc2nc(NCc3ccco3)c3ccccc3n2)cc1,46,15,62*,-164,-1,35
N/C(CCS(=O)(=O)c1ccc(Cl)cc1)=N\OC(=O)c1ccc(Cl)cc1,1,74*,-25,31,-2,-1
Cc1cc(-c2ccc(N3CCOCC3)cc2)nc2ccccc12,-41,65*,-29,-210,0,-307
COC(=O)c1[nH]c2ccc(F)cc2c1NS(=O)(=O)c1ccc(OC)cc1,17,-26,28,23,-1,100*
CCc1ccc(/C(C)=N/NC(=O)c2ccccn2)cc1,-5,0,-7,-11,-2,-35
